Data from PubChem BioAssay (NCATS).
Results filed as inconclusive are left out. Active and inactive are the calls of the source. The call rests on the fitted dose curve; in most records, active means well fitted curve in the direction sought with a large enough effect; inconclusive means small, poorly fitted or top-dose-only effect, or another doubt; inactive means no such curve, though single readings can be large; an effect the other way counts as inactive or inconclusive.

What was measured:
[1] = target: Methanococcus maripaludis chaperonin (MmCpn) (UniProt Q6LX38); assay: High-Throughput Screening for Modulators of Cytosolic Chaperonin Activity: MmCpn Primary Screen (AID 488978);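 further: 50 nM MmCpn enzyme hydrolysing 30 µM ATP at 37 °C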
Method in brief: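 MmCpn (50 nM final) was preincubated with compound 5 min at RT, then 30 uM ATP (final) was added and the reaction ran 10 min at 37C. ADP produced was detected by Transcreener HTRF (ex 320 nm; em 590/665 nm).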

[2] = target: D(1A) dopamine receptor (Homo sapiens) (UniProt P21728); assay: HTS Assay for Allosteric Agonists of the Human D1 Dopamine Receptor: Primary Screen for Agonists (AID 488981)
Method in brief: (§1)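 Tetracycline-induced HEK293 Trex D1 cells with forced coupling to calcium, loaded with no-wash calcium dye; kinetic fluorescence read 180 s after compound addition for agonism, then a further 180 s after an EC20 dopamine challenge for potentiation.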

[3] = target: Thioredoxin reductase 1, cytoplasmic (Rattus norvegicus) (UniProt O89049); assay: qHTS Assay for Substrates of Mammalian Selenoprotein Thioredoxin Reductase 1 (TrxR1) (AID 488772);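 further: NADPH fluorescence in the first read after selenite addition and not the 8 min delta; series mostly up to about 57 µM; a drop in NADPH fluorescence below the no-compound background marks a TrxR1 substrate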
Method in brief: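 Quantitative HTS in Tris-HCl buffer at pH 7.5 with EDTA and Tween-20, using rat TrxR1, 400 uM NADPH and 400 uM selenite (final). A fall in initial NADPH fluorescence relative to background marked substrate behaviour.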

[4] = target: Thioredoxin reductase 1, cytoplasmic (Rattus norvegicus) (UniProt O89049); assay: qHTS Assay for Inhibitors of Mammalian Selenoprotein Thioredoxin Reductase 1 (TrxR1) (AID 488773); conditions: Potency: inhibition;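 further: drop in NADPH fluorescence over an 8 min run after selenite addition; series mostly up to about 57 µM; nearly all actives have a fitted effect of over 40% in size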
Method in brief: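 Steps: enzyme (90 nM) plus NADPH (400 uM final), 5 min at ~22 deg C; compound added, 15 min; selenite (400 uM final) added; fluorescence followed for 8 min. Concentration-response curves derived from the normalized delta values.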

[5] = target: Flap endonuclease 1 (Homo sapiens) (UniProt P39748); assay: qHTS Validation Assay for the Inhibitors of Human Flap endonuclease 1 (FEN1) (AID 488816)
Method in brief: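 Human FEN1 (10 nM) preincubated 15 min at room temperature with compounds, then flap DNA substrate added at 50 nM final. Fluorescence read at 0 and 15 min; concentration-response fitted with four-parameter Hill equation.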

[6] = target: M-phase phosphoprotein 8 (Homo sapiens) (UniProt Q99549); assay: qHTS Validation Assay for Inhibitors for MPP8 Chromodomain Interactions with Methylated Histone Tails (AID 488949);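 further: AlphaScreen signal from MPP8 chromodomain bound to biotinylated H3K9me3 peptide; top concentration of the series differs between compounds; nearly all actives have a fitted effect of over 55% in size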
Method in brief: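 MPP8 (50 nM) was preincubated with biotinylated H3(1-18)K9me3 peptide (50 nM) in PBS pH 7.4, 0.01% Tween-20 for 30 min at room temperature, then with compounds for 30 min; binding was detected by AlphaScreen.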

[7] = target: Chromobox protein homolog 1 (Homo sapiens) (UniProt P83916); assay: qHTS Validation Assay for Inhibitors of HP1-beta Chromodomain Interactions with Methylated Histone Tails (AID 488953);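 further: loss of AlphaScreen luminescence from HP1-beta binding biotinylated H3K9me3 peptide; series mostly up to about 110 µM; nearly all actives have a fitted effect of over 50% in size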
Method in brief: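 HP1-beta (50 nM) was preincubated 30 min at room temperature with biotinylated H3(1-18)K9me3 peptide (50 nM) in PBS pH 7.4, 0.01% Tween-20, then with compounds 30 min. AlphaScreen signal was read after streptavidin donor/nickel chelate acceptor beads (10 ug/mL final).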

[8] = target: Transient receptor potential cation channel subfamily V member 1 (Homo sapiens) (UniProt Q8NER1); assay: HTS Assay for Compounds that Act as Enhancers of the Vanilloid Receptor 1 (AID 488979)
Method in brief: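 TRPV1 cells loaded with Fluo-8 calcium dye; compound added and Ca2+ signal (ex 480/em 520 nm) followed 3 min, then capsaicin at EC20 added and read 2 more min to detect enhancement.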

[9] = target: D(1A) dopamine receptor (Homo sapiens) (UniProt P21728); assay: HTS Assay for Allosteric Agonists of the Human D1 Dopamine Receptor: Primary Screen for Potentiators (AID 488982)
Method in brief: as §1

[10] = Quantitative high throughput screen for delayed death inhibitors of the malarial parasite plastid, 48 hour incubation (AID 488752); further: nearly all actives have a fitted effect of over 65% in size; further: potency means the concentration at half of the fitted maximal effect
Method in brief: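 Erythrocytes infected with P. falciparum carrying an integrated firefly luciferase reporter (2% hematocrit, 0.1% parasitemia final) were exposed to compounds in RPMI 1640/0.5% Albumax for 48 h at 37 C, 5% CO2. Growth inhibition was scored as reduced luminescence.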

Measured: Potency

Chain of Thioredoxin reductase 1, cytoplasmic (Rattus norvegicus) (O89049 whole entry, looked up): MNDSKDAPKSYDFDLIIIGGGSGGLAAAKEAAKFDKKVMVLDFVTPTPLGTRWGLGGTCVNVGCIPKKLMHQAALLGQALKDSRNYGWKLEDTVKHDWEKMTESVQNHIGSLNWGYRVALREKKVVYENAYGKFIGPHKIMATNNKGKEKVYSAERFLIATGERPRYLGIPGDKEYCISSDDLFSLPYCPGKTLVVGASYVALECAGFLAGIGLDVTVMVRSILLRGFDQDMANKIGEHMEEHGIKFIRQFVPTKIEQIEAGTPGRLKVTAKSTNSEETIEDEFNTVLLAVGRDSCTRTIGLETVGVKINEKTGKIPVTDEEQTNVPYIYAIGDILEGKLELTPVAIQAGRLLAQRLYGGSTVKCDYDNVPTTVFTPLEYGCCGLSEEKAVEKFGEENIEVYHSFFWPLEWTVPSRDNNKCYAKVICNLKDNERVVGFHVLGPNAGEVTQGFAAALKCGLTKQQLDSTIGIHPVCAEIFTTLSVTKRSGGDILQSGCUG
Chain of M-phase phosphoprotein 8 (Homo sapiens) (Q99549 whole entry, looked up): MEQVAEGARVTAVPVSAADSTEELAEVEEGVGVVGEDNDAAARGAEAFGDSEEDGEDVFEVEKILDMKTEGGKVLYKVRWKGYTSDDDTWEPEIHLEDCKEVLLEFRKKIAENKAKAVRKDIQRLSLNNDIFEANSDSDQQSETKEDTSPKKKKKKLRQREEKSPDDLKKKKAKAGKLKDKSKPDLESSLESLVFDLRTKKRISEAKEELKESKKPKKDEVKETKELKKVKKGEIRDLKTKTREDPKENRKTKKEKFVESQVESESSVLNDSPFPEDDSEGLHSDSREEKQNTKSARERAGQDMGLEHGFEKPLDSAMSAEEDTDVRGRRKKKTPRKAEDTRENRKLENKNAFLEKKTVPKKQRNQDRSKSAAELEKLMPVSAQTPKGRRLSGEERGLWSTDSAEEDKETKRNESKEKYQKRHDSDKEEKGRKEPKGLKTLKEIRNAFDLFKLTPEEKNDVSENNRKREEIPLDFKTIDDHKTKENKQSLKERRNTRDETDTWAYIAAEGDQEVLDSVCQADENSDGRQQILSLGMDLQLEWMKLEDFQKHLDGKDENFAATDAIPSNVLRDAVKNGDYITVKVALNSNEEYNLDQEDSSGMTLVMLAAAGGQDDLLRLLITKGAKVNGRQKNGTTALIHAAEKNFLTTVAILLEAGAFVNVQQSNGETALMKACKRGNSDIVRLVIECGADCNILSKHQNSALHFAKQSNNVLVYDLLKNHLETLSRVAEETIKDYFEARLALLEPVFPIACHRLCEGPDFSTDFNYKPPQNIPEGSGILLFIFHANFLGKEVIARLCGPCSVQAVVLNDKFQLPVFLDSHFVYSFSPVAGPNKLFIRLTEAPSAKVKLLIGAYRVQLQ
Chain of D(1A) dopamine receptor (Homo sapiens) (P21728 whole entry, looked up): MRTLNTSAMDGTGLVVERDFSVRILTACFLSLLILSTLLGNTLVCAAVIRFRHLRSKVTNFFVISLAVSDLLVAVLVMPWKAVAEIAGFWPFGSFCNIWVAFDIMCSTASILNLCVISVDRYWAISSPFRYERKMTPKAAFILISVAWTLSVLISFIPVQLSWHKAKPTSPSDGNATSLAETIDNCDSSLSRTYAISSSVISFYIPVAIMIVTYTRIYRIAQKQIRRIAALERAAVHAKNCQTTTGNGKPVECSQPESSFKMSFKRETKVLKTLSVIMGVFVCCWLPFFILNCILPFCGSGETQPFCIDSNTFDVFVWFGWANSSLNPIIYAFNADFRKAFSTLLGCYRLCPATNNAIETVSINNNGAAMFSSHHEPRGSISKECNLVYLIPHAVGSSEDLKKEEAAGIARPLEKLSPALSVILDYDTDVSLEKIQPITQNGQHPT
Chain of Transient receptor potential cation channel subfamily V member 1 (Homo sapiens) (Q8NER1 whole entry, looked up): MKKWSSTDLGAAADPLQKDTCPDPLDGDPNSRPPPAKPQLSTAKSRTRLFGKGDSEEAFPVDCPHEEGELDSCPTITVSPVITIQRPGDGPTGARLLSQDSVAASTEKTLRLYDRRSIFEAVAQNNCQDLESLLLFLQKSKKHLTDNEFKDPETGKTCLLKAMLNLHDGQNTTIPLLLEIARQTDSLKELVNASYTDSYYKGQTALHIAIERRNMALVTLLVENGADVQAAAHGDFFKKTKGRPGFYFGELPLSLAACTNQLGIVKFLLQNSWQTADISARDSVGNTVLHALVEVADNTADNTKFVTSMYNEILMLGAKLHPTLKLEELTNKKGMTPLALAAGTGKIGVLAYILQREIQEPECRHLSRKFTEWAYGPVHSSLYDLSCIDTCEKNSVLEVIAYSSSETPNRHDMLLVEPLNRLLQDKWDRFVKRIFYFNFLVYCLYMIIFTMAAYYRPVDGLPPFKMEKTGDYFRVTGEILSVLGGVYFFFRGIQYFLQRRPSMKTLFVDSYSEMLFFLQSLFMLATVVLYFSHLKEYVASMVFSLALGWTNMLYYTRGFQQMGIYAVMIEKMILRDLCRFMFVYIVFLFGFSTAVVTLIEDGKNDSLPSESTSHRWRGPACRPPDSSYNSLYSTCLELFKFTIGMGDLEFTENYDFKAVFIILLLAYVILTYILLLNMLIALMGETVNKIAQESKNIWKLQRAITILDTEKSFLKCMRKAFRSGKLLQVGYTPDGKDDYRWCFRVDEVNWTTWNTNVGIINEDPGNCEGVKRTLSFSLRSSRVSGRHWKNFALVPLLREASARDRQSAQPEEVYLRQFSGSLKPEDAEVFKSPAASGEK
Chain of Methanococcus maripaludis chaperonin (MmCpn) (Q6LX38 1-543): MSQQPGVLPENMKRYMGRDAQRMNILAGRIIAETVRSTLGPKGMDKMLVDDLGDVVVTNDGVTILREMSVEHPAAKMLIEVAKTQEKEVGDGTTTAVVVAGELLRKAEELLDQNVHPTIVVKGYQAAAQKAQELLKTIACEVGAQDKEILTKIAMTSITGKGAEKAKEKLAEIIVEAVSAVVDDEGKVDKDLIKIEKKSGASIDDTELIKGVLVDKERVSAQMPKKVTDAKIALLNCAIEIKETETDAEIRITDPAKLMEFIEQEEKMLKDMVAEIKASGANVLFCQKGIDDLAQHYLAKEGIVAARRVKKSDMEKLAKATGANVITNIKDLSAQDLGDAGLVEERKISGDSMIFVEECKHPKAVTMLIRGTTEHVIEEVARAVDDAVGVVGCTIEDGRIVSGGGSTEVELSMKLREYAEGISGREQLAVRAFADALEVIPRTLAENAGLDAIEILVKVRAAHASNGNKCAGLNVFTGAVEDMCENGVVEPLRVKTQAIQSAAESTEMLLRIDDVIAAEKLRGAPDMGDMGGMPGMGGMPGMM
Chain of Chromobox protein homolog 1 (Homo sapiens) (P83916 whole entry, looked up): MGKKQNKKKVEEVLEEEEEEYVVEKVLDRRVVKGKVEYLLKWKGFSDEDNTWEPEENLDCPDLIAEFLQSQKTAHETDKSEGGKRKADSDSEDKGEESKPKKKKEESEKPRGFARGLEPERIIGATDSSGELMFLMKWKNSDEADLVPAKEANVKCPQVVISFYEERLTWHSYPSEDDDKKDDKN
Chain of Flap endonuclease 1 (Homo sapiens) (P39748 whole entry, looked up): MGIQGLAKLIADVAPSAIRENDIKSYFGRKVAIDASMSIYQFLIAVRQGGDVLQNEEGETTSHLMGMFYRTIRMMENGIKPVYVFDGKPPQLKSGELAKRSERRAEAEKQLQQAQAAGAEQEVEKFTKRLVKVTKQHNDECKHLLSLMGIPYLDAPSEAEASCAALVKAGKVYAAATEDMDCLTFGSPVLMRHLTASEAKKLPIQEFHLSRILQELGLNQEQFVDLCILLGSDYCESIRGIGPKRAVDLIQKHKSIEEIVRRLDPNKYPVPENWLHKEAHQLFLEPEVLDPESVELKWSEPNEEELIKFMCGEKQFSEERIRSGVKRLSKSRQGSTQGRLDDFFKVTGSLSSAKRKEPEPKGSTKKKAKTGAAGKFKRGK

CN(C)CCCN1c2ccccc2CCc2ccccc21
inactive: [1] | [2]

C[C@]12CC[C@@H]3c4ccc(O)cc4CC[C@H]3[C@@H]1CCC2=O
inactive: [3] | [4] | [5] | [6] | [7] | [1] | [8] | [2] | [9]

C[C@H]1O[C@@H](n2cc(F)c(=O)[nH]c2=O)[C@H](O)[C@@H]1O
inactive: [10] | [6] | [8]

N=c1c[n+](N2CCOCC2)[n-]o1
inactive: [10] | [3] | [5] | [6] | [7] | [1] | [8] | [2] | [9]

CNCCCC1c2ccccc2C=Cc2ccccc21
inactive: [3] | [4] | [6] | [7] | [2] | [9]
active: [10] 14.7 µM
